According to PubChem BioAssay (EPA / NIEHS):
Results filed as inconclusive are left out. Activity calls are given as the source filed them. The calls were made as follows: active = hit-call score of the fitted dose curve at least 0.9, where 1 is the maximum; inconclusive = response in the unintended direction; inactive = score below 0.9.

Assay: Tanguay_ZF_120hpf_NC_legacy: (Legacy) Oregon State University Tanguay Lab 120 Hour Post-fertilization zebrafish Assay for Notochord and Tail Malformation (AID 2283656)
Description: Tanguay_ZF_120hpf_legacy is a whole embryo, multiplexed endpoint assay using zebrafish larvae exposed for 120 hours post fertilization on a 96-well plate.Tanguay_ZF_120hpf_NC_legacy is one of one assay component(s) measured or calculated from the Tanguay_ZF_120hpf_legacy assay. It is designed to make measurements of zebrafish development as detected with brightfield microscopy of developing zebrafish embryos.Data from the assay component Tanguay_ZF_120hpf_NC_legacy was analyzed into 1 assay endpoints. This assay endpoint, Tanguay_ZF_120hpf_NC_legacy, was analyzed in the positive analysis fitting direction relative to DMSO as the negative control and baseline of activity. Using a type of morphology reporter, gain-of-signal activity can be used to understand changes in developmentals as they relate to the whole embryo. To generalize the intended target to other relatable targets, this assay endpoint is annotated to the zebrafish development intended target family, where the subfamily is embryonic notochord morphogenesis.
Zebrafish husbandry: Tropical 5D wild-type adult zebrafish were housed in at an approximate density of 1000 per 100 gallon tank at the Sinnhuber Aquatic Research Laboratory, Oregon State University, Corvallis, OR. Each tank was kept at standard laboratory conditions of 28C on a 14-h light/10-h dark photoperiod in fish water consisting of reverse osmosis water supplemented with a commercially available salt (Instant Ocean). Spawning funnels were placed into the tanks the night prior, and embryos were collected and staged. To increase bioavailability, the chorion was enzymatically removed using pronase (63.6mg/ml, >/= 3.5U/mg, Sigma-Aldrich: P5147) at 4 hours post fertilization (hpf) using a custom automated dechorionator.Chemical exposures: Six hpf dechorionated embryos were placed 1 embryo per well in a 96-well plate prefilled with 90 ul of EM using automated embryo placement systems (AEPS). Ten microliters of each row of dilution plate 2 was added to 2 exposure plates. The final DMSO concentration used was 0.64% (vol/vol). Thirty-two embryos were also exposed to 5uM trimethyltin chloride (positive control). Plates were sealed to prevent evaporation and foil covered to reduce light exposure and kept in a 28C incubator. Embryos were statically exposed until 120 hpf. At 24 hpf, embryos were assessed for photomotor response using a custom photomotor response analysis tool (PRAT) and for developmental toxicity endpoints (MO24: mortality at 24 hpf, DP: developmental progression, SM: spontaneous movement, and NC: notochord distortion). At 120 hpf, locomotor activity was measured using Viewpoint Zebralab and assessed for 18 endpoints. Zebrafish acquisition and analysis program (ZAAP), a custom program designed to inventory, acquire, and manage zebrafish data, was used to collect developmental endpoints as either present or absent (i.e., binary responses were recorded). If mortality occurred for an embryo (at either 24 or 120 hpf), the non-mortality endpoints were not measured.

Which outcome does the source give for `CC(C)Oc1cc(-n2nc(C(C)(C)C)oc2=O)c(Cl)cc1Cl` here?
The outcome was “inactive”.

Which outcome does the source give for `Cc1ccc(-c2c(Cl)nc(C#N)n2S(=O)(=O)N(C)C)cc1` here?
Its outcome is “inactive”.

Which outcome does the source give for `COC(=O)c1ccccc1C(=O)OC` here?
The outcome was “inactive”.

For `CCON=C(CC)C1=C(O)CC(c2c(C)cc(C)cc2C)CC1=O` (stereo not given), which outcome is on record?
Its outcome is “inactive”.

For `CC(C)C1(C)N=C(c2nc3ccccc3cc2C(=O)O)NC1=O` (stereo not given), which outcome is on record?
Its outcome is “inactive”.

For `CCCN(CCC)c1c([N+](=O)[O-])cc(S(N)(=O)=O)cc1[N+](=O)[O-]`, which outcome is on record?
The outcome was “inactive”.

Which outcome does the source give for `Fc1ccc(Oc2ccnc3cc(Cl)cc(Cl)c23)cc1` here?
The outcome was “inactive”.

For `CON(C)C(=O)Nc1ccc(Cl)c(Cl)c1`, which outcome is on record?
The outcome was “inactive”.

With `COP(=S)(OC)Oc1nc(Cl)c(Cl)cc1Cl` as the compound, how does the outcome read?
The outcome was “inactive”.

Which outcome does the source give for `CO/C=C(/C(=O)OC)c1ccccc1Oc1cc(Oc2ccccc2C#N)ncn1` here?
Its outcome is “inactive”.

For `CS/C(C)=N/OC(=O)N(C)SN(C)C(=O)O/N=C(\C)SC`, which AC50 is on record?
The AC50 was 25 µM (active).

For `COc1cnc(OC)n2nc(NS(=O)(=O)c3c(OCC(F)F)cccc3C(F)(F)F)nc12`, which outcome is on record?
The outcome was “inactive”.

Which outcome does the source give for `C=CCC1=C(C)C(OC(=O)C2C(C=C(C)C)C2(C)C)CC1=O` (stereo not given) here?
The outcome was “inactive”.

With `CCOC(=O)CC(SP(=S)(OC)OC)C(=O)OCC` (stereo not given) as the compound, how does the outcome read?
The outcome was “inactive”.

Which outcome does the source give for `CNC(=S)S` here?
Its outcome is “inactive”.

For `CN(C)C(=S)SSC(=S)N(C)C`, which outcome is on record?
Its outcome is “inactive”.

Which outcome does the source give for `CCOC(=O)C(Cl)Cc1cc(-n2nc(C)n(C(F)F)c2=O)c(F)cc1Cl` (stereo not given) here?
The outcome was “inactive”.

With `O=C(O)c1nc(Cl)ccc1Cl` as the compound, how does the outcome read?
Its outcome is “inactive”.

With `Oc1ccccc1-c1ccccc1` as the compound, how does the outcome read?
Its outcome is “inactive”.

For `Cc1c(F)c(F)c(COC(=O)C2C(/C=C(\Cl)C(F)(F)F)C2(C)C)c(F)c1F` (stereo not given), which outcome is on record?
Its outcome is “inactive”.

With `O=C(Nc1ccccc1)Nc1ccnc(Cl)c1` as the compound, how does the outcome read?
The outcome was “inactive”.

With `COC(=O)C(C)Oc1ccc(Oc2ccc(Cl)cc2Cl)cc1` (stereo not given) as the compound, how does the outcome read?
Its outcome is “inactive”.

For `CCCC1COC(Cn2cncn2)(c2ccc(Cl)cc2Cl)O1` (stereo not given), which outcome is on record?
Its outcome is “inactive”.

For `CC(Oc1ccc(Cl)cc1Cl)C(=O)O` (stereo not given), which outcome is on record?
Its outcome is “inactive”.

With `CCCCNC(=O)OCC#CI` as the compound, how does the outcome read?
Its outcome is “inactive”.

For `C#CCOS(=O)OC1CCCCC1Oc1ccc(C(C)(C)C)cc1` (stereo not given), which outcome is on record?
The outcome was “inactive”.

With `N#CC(CCc1ccc(Cl)cc1)(Cn1cncn1)c1ccccc1` (stereo not given) as the compound, how does the outcome read?
The outcome was “inactive”.

For `C=CCC1=C(C)[C@@H](OC(=O)[C@@H]2[C@@H](C=C(C)C)C2(C)C)CC1=O`, which outcome is on record?
Its outcome is “inactive”.

For `CC1COC(Cn2cncn2)(c2ccc(Oc3ccc(Cl)cc3)cc2Cl)O1` (stereo not given), which outcome is on record?
Its outcome is “inactive”.

Which outcome does the source give for `CCCCOC(=O)c1ccccc1C(=O)OCCCC` here?
The outcome was “inactive”.

For `CCCCNC(=O)n1c(NC(=O)OC)nc2ccccc21`, which outcome is on record?
Its outcome is “inactive”.

With `CNC(=O)ON=CC(C)(C)SC` as the compound, how does the outcome read?
The outcome was “inactive”.

Which outcome does the source give for `COC(=O)N(OC)c1ccccc1COc1ccn(-c2ccc(Cl)cc2)n1` here?
The outcome was “inactive”.

With `COc1nc(NC(C)C)nc(NC(C)C)n1` as the compound, how does the outcome read?
The outcome was “inactive”.

With `CCNc1nc(Cl)nc(NC(C)C)n1` as the compound, how does the outcome read?
The outcome was “inactive”.

Which outcome does the source give for `CCCCC(CC)COC(=O)c1ccccc1C(=O)OCC(CC)CCCC` (stereo not given) here?
The outcome was “inactive”.

With `CC(C)(C)c1ccc(CSc2cnn(C(C)(C)C)c(=O)c2Cl)cc1` as the compound, how does the outcome read?
Its outcome is “inactive”.

Which outcome does the source give for `CC1=C(C(=O)Nc2ccccc2)SCCO1` here?
Its outcome is “inactive”.

Which outcome does the source give for `N#Cc1cc(Br)c(O)c(Br)c1` here?
The outcome was “inactive”.

Which outcome does the source give for `CCc1nn(C)c(C(=O)NCc2ccc(C(C)(C)C)cc2)c1Cl` here?
The outcome was “inactive”.
